Results filed as inconclusive are left out. Entries that show only a call come without a potency. Calls of active or inactive are those of the source. Calls come from the whole dose curve; as a rule, active = well fitted cell-killing curve with a large enough effect in the repeat runs; inconclusive = weak or mixed curves, or effect the other way; inactive = no such curve, though single readings can be large or run the other way.
Test: qHTS assay to identify small molecule agonists of the vitamin D receptor (VDR) signaling pathway - cell viability counter screen (AID 743224); note: nearly all actives have a fitted effect of over 50% in size
Conditions: VDR-bla HEK293T viability, CellTiter-Glo luminescence, 16 h; series mostly up to 62.6 µM
Source text: U.S. Tox21 Program National Center for Advancing Translational Sciences [NCATS] NIH Chemical Genomics Center [NCGC] U.S. Environmental Protection Agency [EPA] National Institutes of Environmental Health Sciences [NIEHS] National Toxicology Program [NTP] U.S. Food and Drug Administration [FDA] Tox21 Assay Overview: The vitamin D receptor (VDR), a member of nuclear hormone receptor superfamily, plays a critical role in calcium homeostasis and bone metabolism. It is also involved in cell differentiation and growth, and thrombogenicity. […] The cytotoxicity of the Tox21 compound library against the VDR-bla cell line was tested in parallel by measuring the cell viability using CellTiter-Glo assay (Promega, Madison, WI) in the same wells.
Tox21 Assay Protocol Summary: VDR-bla cells were dispensed at 2,000 cells/6 uL/well into black wall/clear-bottom 1536-well plates using a Multidrop Combi (Thermo Fisher Scientific, Waltham, MA) dispenser. After the assay plates were incubated at a 37C and 5% CO2 for 4 h, 23 nL of compounds dissolved in DMSO, positive controls or DMSO only was transferred to the assay plate by a Pintool station (Kalypsys, San Diego, CA). The plates were incubated at 37C and 5% CO2 for 16 h. After 1 uL of LiveBLAzerTM B/G FRET substrate was added using a Bioraptr Flying Reagent Dispenser (FRD) workstation (Beckman Coulter, Indianapolis, IN, USA), the plates were incubated at room temperature for 2 h, and fluorescence intensity was measured by an Envision plate reader (PerkinElmer, Shelton, CT). For cell viability readout that measures cytotoxicity, 3 ul/well of CellTiter-Glo reagent was added into the assay plates using a FRD. After 30 min incubation at room temperature, the luminescence intensity in the plates was measured using a ViewLux (PerkinElmer) plate reader.
For `Cc1ccc(C)o1`, the Potency was “inactive”.
With `O=C(O)c1cccc(N(Cc2cccnc2)c2ccc(OC(F)F)c(OC(F)F)c2)c1` the Potency was “inactive”.
In the case of `CCOC(=O)CC(=O)c1cc(F)c(Cl)nc1Cl`, the Potency was “inactive”.
In the case of `O=C(O)C(c1ccc(Cl)cc1)c1ccc(Cl)cc1`, the Potency was “inactive”.
With `CCCCOCCOCCOCCOCCO` the Potency was “inactive”.
With `CCCCOc1cc(C(=O)OCCN(CC)CC)ccc1N` the Potency was “inactive”.
In the case of `CC1CCc2cc(F)cc3c(=O)c(C(=O)O)cn1c23` (stereo not given), the Potency was “inactive”.
For `C#CCOC(=O)[C@@H](C)Oc1ccc(Oc2ncc(Cl)cc2F)cc1`, the Potency was “inactive”.
For `COc1ccc([C@@H]2Sc3ccccc3N(CCN(C)C)C(=O)[C@@H]2OC(C)=O)cc1`, the Potency was “inactive”.
With `CCCCC(CC)(CO)CO` the Potency was “inactive”.
For `N=C(N=C(N)N)N1CCOCC1`, the Potency was “inactive”.
In the case of `CC(=O)Nc1ccc(/C=N/NC(N)=S)cc1`, the Potency was “inactive”.
In the case of `Nc1nc(N)c(-c2ccccc2)s1`, the Potency was “inactive”.
For `CC(=O)O[C@@H]1C(=O)O[C@@H]2[C@H]1OC(=O)[C@@H]2OC(C)=O`, the Potency was “inactive”.
In the case of `CC(C)c1cccc(C(C)C)c1NC(=O)NS(=O)(=O)c1cc(C(C)(C)O)co1`, the Potency was “inactive”.
With `N#Cc1c(F)cccc1F` the Potency was “inactive”.
For `CN(C(=O)CCCOc1ccc2[nH]c(=O)ccc2c1)C1CCCCC1`, the Potency was “inactive”.
With `NCCCN(CCO)CCO` the Potency was “inactive”.
For `CN(C)CCCNCCCN`, the Potency was “inactive”.
For `C=CC(C)(CCC=C(C)C)OC(=O)c1ccccc1` (stereo not given), the Potency was “inactive”.
For `CCCCCCCCC(CO)CCCCCC` (stereo not given), the Potency was “inactive”.
For `Oc1ccc(C(O)CNCCCCCCNCC(O)c2ccc(O)c(O)c2)cc1O` (stereo not given), the Potency was “inactive”.
With `OCCC1CCCCN1` (stereo not given) the Potency was “inactive”.
In the case of `O=C1CCCCCO1`, the Potency was “inactive”.
For `CCCCOC(=O)/C=C\C(=O)OCCCC`, the Potency was “inactive”.
For `CCC(C)N(C)C(=O)c1cc2ccccc2c(-c2ccccc2Cl)n1` (stereo not given), the Potency was “inactive”.
With `NCCCOCCOCCOCCCN` the Potency was “inactive”.
In the case of `CC1(C)CCC(C)(C)c2cc(NC(=O)c3ccc(C(=O)O)cc3)ccc21`, the Potency was “inactive”.
With `O=C(O)/C=C/c1cnc[nH]1` the Potency was “inactive”.
In the case of `Cn1c(NCCN(CCO)CCCc2ccc([N+](=O)[O-])cc2)cc(=O)n(C)c1=O`, the Potency was “inactive”.
For `C[C@H](CCC(=O)O)[C@H]1CC[C@H]2[C@@H]3[C@H](O)C[C@@H]4C[C@H](O)CC[C@]4(C)[C@H]3CC[C@]12C`, the Potency was “inactive”.
For `CCCCCC(CO)CCC` (stereo not given), the Potency was “inactive”.
In the case of `CC(Cc1cccc(C(F)(F)F)c1)NCCOC(=O)c1ccccc1` (stereo not given), the Potency was 23.7 µM (active).
In the case of `Cc1ccccn1`, the Potency was “inactive”.
In the case of `O=S(=O)(O)c1ccc(O)c2ncccc12`, the Potency was “inactive”.
For `Cc1cc(C)c(S(=O)(=O)O)cc1N=Nc1cc(S(=O)(=O)O)c2ccccc2c1O`, the Potency was “inactive”.
For `CC1=CC(=O)/C(=C(/C)O)C(=O)O1`, the Potency was “inactive”.
With `CN(C)C/C=C(/c1ccc(Br)cc1)c1cccnc1` the Potency was “inactive”.
In the case of `CCOC(=O)[C@H](CCc1ccccc1)N[C@H]1CCc2ccccc2N(CC(=O)O)C1=O`, the Potency was 21.1 µM (active).
For `CN1CCC(=C2c3ccccc3C=Cc3ccccc32)CC1`, the Potency was “inactive”.

Reference: PubChem BioAssay (Tox21)
Potency is the fitted concentration of half-maximal effect.
